Results taken from PubChem BioAssay (NCI).
Compounds without any hit were thinned out: in the full panel of roughly 83,000, 20% have a hit.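 The test compound was applied at a single concentration to cells in 96-well plates for 48 hours, and percent growth was recorded.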 The source made the active and inactive calls. How the source made its calls: active means growth percent below 10; inactive means the rest.

How the values were obtained:
Assay in all cases: NCI-60 one-dose screen, 48 h (100 = growth as untreated, 0 = no growth, -100 = all killed)
Conditions in all cases: 10 µM unless noted
NCI-H23 lung = system: NCI-H23 lung
NCI-H226 lung = system: NCI-H226 lung
NCI-H322M lung = system: NCI-H322M lung
HOP-62 NSCLC = system: HOP-62 NSCLC
NCI-H460 lung = system: NCI-H460 lung
HOP-92 NSCLC = system: HOP-92 NSCLC
NCI-H522 lung = system: NCI-H522 lung
A549/ATCC NSCLC = system: A549/ATCC NSCLC
786-0 renal = system: 786-0 renal
COLO 205 colon = system: COLO 205 colon
DU-145 prostate = system: DU-145 prostate
MALME-3M melanoma = system: MALME-3M melanoma
MDA-MB-231 breast = system: MDA-MB-231 breast
RXF 393 renal = system: RXF 393 renal
SF-268 CNS = system: SF-268 CNS
SF-295 CNS = system: SF-295 CNS
SF-539 CNS = system: SF-539 CNS
UACC-257 melanoma = system: UACC-257 melanoma
M14 melanoma = system: M14 melanoma

Measured: growth

COc1cc(/C=C/C(=O)c2cccnc2Nc2ccc(F)cc2)cc(OC)c1OC
active: DU-145 prostate 0.388%
inactive: NCI-H23 lung 40.2% | NCI-H226 lung 43% | NCI-H322M lung 103% | HOP-62 NSCLC 43.6% | NCI-H460 lung 22.5% | HOP-92 NSCLC 37.7% | NCI-H522 lung 29.7% | A549/ATCC NSCLC 32.9% | 786-0 renal 70.3% | COLO 205 colon 83.9% | MALME-3M melanoma 94.2% | MDA-MB-231 breast 37.9% | RXF 393 renal 22.6% | SF-268 CNS 21.6% | SF-295 CNS 57.6% | SF-539 CNS 56.1% | UACC-257 melanoma 31.9% | M14 melanoma 70%

COc1ccc(-c2nc(SCC(=O)Nc3ccc(C(=O)/C=C/c4ccc(Cl)cc4)cc3)[nH]c(=O)c2C#N)cc1
inactive: NCI-H23 lung 85.4% | NCI-H226 lung 96.3% | NCI-H322M lung 88.8% | HOP-62 NSCLC 100% | NCI-H460 lung 99.1% | HOP-92 NSCLC 81.7% | NCI-H522 lung 77.4% | A549/ATCC NSCLC 101% | 786-0 renal 105% | COLO 205 colon 86.8% | DU-145 prostate 103% | MALME-3M melanoma 95.4% | MDA-MB-231 breast 38.1% | RXF 393 renal 97.3% | SF-268 CNS 102% | SF-295 CNS 98.5% | SF-539 CNS 85.8% | UACC-257 melanoma 102% | M14 melanoma 77.9%

COc1ccc2c(c1)C(=O)/C(=C/c1ccccn1)CC2
inactive: NCI-H23 lung 74.1% | NCI-H226 lung 95.8% | NCI-H322M lung 99.3% | HOP-62 NSCLC 105% | NCI-H460 lung 97.8% | HOP-92 NSCLC 84.1% | NCI-H522 lung 16.5% | A549/ATCC NSCLC 95.2% | 786-0 renal 100% | COLO 205 colon 87.7% | DU-145 prostate 26.1% | MALME-3M melanoma 72.7% | MDA-MB-231 breast 69.4% | RXF 393 renal 83% | SF-268 CNS 90.8% | SF-295 CNS 78.2% | SF-539 CNS 72% | UACC-257 melanoma 81% | M14 melanoma 85.4%

COc1ccc(-c2nnc(SCC(=O)c3ccc(Cl)cc3)o2)cc1
inactive: NCI-H23 lung 93.9% | NCI-H226 lung 103% | NCI-H322M lung 108% | HOP-62 NSCLC 95.7% | NCI-H460 lung 110% | HOP-92 NSCLC 105% | NCI-H522 lung 76.3% | A549/ATCC NSCLC 92% | 786-0 renal 96.9% | COLO 205 colon 112% | DU-145 prostate 108% | MALME-3M melanoma 106% | MDA-MB-231 breast 98.7% | RXF 393 renal 113% | SF-268 CNS 101% | SF-295 CNS 101% | SF-539 CNS 95.6% | UACC-257 melanoma 107% | M14 melanoma 106%

CC(=O)c1cc(C(=O)c2ccc3c(c2)Sc2ccccc2N3)n2ccccc12
inactive: NCI-H23 lung 24.1% | NCI-H226 lung 32.5% | NCI-H322M lung 24.5% | HOP-62 NSCLC 21.8% | HOP-92 NSCLC 46.1% | A549/ATCC NSCLC 10.8% | 786-0 renal 22.5% | MALME-3M melanoma 53.1% | MDA-MB-231 breast 17.9% | SF-268 CNS 29.7% | UACC-257 melanoma 51.4% | M14 melanoma 20.1%
active: NCI-H460 lung 2.97% | NCI-H522 lung -28.9% | COLO 205 colon -55.4% | DU-145 prostate 1.94% | RXF 393 renal 7.01% | SF-295 CNS 8.93% | SF-539 CNS -38.3%

CC(=O)OC[C@H]1O[C@H](OC(C)=O)[C@H](NC(=O)/C=C/CCl)[C@@H](OC(C)=O)[C@@H]1OC(C)=O
active: NCI-H522 lung -64%
inactive: NCI-H23 lung 75.4% | NCI-H226 lung 109% | NCI-H322M lung 84.5% | HOP-62 NSCLC 96.1% | NCI-H460 lung 96.6% | HOP-92 NSCLC 76.6% | A549/ATCC NSCLC 87.6% | 786-0 renal 68% | COLO 205 colon 74.9% | DU-145 prostate 93.2% | MALME-3M melanoma 83.2% | MDA-MB-231 breast 46.3% | RXF 393 renal 75.2% | SF-268 CNS 89.3% | SF-295 CNS 87.5% | SF-539 CNS 65.6% | UACC-257 melanoma 64% | M14 melanoma 87.5%

COc1cc(/C=C/C(=O)Nc2cccnc2Nc2ccc(F)cc2)cc(OC)c1OC
inactive: NCI-H23 lung 99.6% | NCI-H226 lung 99% | NCI-H322M lung 107% | HOP-62 NSCLC 103% | NCI-H460 lung 112% | HOP-92 NSCLC 74.8% | NCI-H522 lung 48.9% | A549/ATCC NSCLC 70.1% | 786-0 renal 92.8% | COLO 205 colon 113% | DU-145 prostate 110% | MALME-3M melanoma 110% | MDA-MB-231 breast 93.5% | RXF 393 renal 108% | SF-268 CNS 102% | SF-295 CNS 94.2% | SF-539 CNS 95.2% | UACC-257 melanoma 62.9% | M14 melanoma 103%

O=C1c2c(O)cc(O)cc2-c2c(-c3ccc(O)cc3)oc3cc(O)cc1c23
inactive: NCI-H23 lung 39.9% | NCI-H226 lung 61.2% | NCI-H322M lung 65.2% | HOP-62 NSCLC 22.1% | NCI-H460 lung 10% | HOP-92 NSCLC 44.6% | NCI-H522 lung 11% | A549/ATCC NSCLC 43.2% | 786-0 renal 41.8% | COLO 205 colon 86.2% | DU-145 prostate 40.9% | MALME-3M melanoma 54.7% | MDA-MB-231 breast 66.8% | RXF 393 renal 62.1% | SF-268 CNS 50.7% | SF-295 CNS 29.1% | SF-539 CNS 25.2% | UACC-257 melanoma 67.5% | M14 melanoma 46.1%

COc1cccc(NC(=O)c2sc3nc(C)c(C(C)=O)cc3c2N)c1
inactive: NCI-H23 lung 65.5% | NCI-H226 lung 83.7% | NCI-H322M lung 45.5% | HOP-62 NSCLC 44.7% | NCI-H460 lung 10.8% | HOP-92 NSCLC 52% | NCI-H522 lung 40.1% | A549/ATCC NSCLC 20.5% | 786-0 renal 58.5% | DU-145 prostate 23.3% | MALME-3M melanoma 71.2% | MDA-MB-231 breast 58.5% | RXF 393 renal 51.6% | SF-268 CNS 69.8% | SF-295 CNS 29.9% | SF-539 CNS 32% | UACC-257 melanoma 60.1% | M14 melanoma 23.7%
active: COLO 205 colon -1.6%
